Our source for the % Hoechst-high responders, % tubulin-high responders and toxicity values is PubChem BioAssay AID2205 (University of Pittsburgh Molecular Library Screening Center, 2009).

Structures are written as SMILES. Hit rate of the full screen: of about 200,000 compounds, about 1,600 (0.8%) were called active.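 Rule for the calls: active = plate Z-score above 3 for both tubulin-high and condensed-nucleus cell shares, with cell loss under 80%, at 10 µM; inactive = the rest, inconclusive results apart.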 What follows is part of a selection rich in actives, with near analogues and random picks from the rest.

This assay can be described thus: tubulin staining increase by stabilizing compounds – imaging, high-content imaging, primary screen (AID 2205).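 For % tubulin-high responders: anti alpha tubulin signal scored within the nucleus-defined area of each cell.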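 For toxicity: 0% = mean cell density of plate MIN control wells and 100% = no cells.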 Conditions: HeLa tubulin immunostaining HCS, 24 h, at 10 µM; % Hoechst-high responders: measured here: nuclear condensation Hoechst responders, stronger effect = higher value, share of cells brighter than vehicle mean+2SD; % tubulin-high responders: stronger effect = higher value, share of cells brighter than vehicle mean+2SD; toxicity: measured here: cytotoxicity by cell density.
Regarding `COc1ccccc1-n1c(CNC(=O)c2ccccc2)nnc1SCC(=O)Nc1nnc(C)s1`, the % Hoechst-high responders is 1.91%, the % tubulin-high responders is 2.83% (inactive) and the toxicity was 6.55%.
For `COc1ccc(-c2[nH]ncc2CN(C)Cc2c(C)n[nH]c2C)c(OC)c1`, the % Hoechst-high responders worked out at 1.45%, the % tubulin-high responders was 3.81% (inactive) and the toxicity came out at 16.7%.
Turning to `CC(C)C(=O)Nc1cccc(NC(=S)NC(=O)C(c2ccccc2)c2ccccc2)c1`, the % Hoechst-high responders turned out to be 44%, the % tubulin-high responders was 30.3% (active) and the toxicity came out at 36.2%.
Regarding `Cc1ccc(-n2c(C)cc(C(=O)CSc3nnc4ccccn34)c2C)cc1`, the % Hoechst-high responders was 2.88%, the % tubulin-high responders was 3.52% (inactive) and the toxicity was determined as 5.15%.
For `CC(C)(O)C#Cc1ncc(C(F)(F)F)cc1Cl`, the % Hoechst-high responders amounted to 2.46%, the % tubulin-high responders was 3.98% (inactive) and the toxicity stood at 7.29%.
The like results for `CC(=O)Nc1ccc(S(=O)(=O)NC2(C(F)(F)F)C(=O)NC(C)=C2C#N)cc1` (stereo unspecified) were, in that order, 0.651%, 0.947% (inactive) and 1.71%.
For the compound `COc1ccc2nc(Nc3nc4ccc(NC(C)=O)cc4s3)sc2c1`, the % Hoechst-high responders stood at 3.35%, the % tubulin-high responders is 5.83% (inactive) and the toxicity came out at 4.23%.
Taken in the same sequence, the figures for `CCOc1ccc(NC(=O)COc2ccc(C(=O)NC3CCCc4ccccc43)cc2OC)cc1` (stereo unspecified) were 2.51%, 5.53% (inactive) and 4.7%.
As to `CC(Oc1cccc(NC(=O)c2cccs2)c1)C(=O)c1ccccc1` (stereo unspecified), the % Hoechst-high responders was 1.24%, the % tubulin-high responders was 0.929% (inactive) and the toxicity was determined as 5.37%.
With `CSc1nc2ccc(NC(=O)c3c(F)cccc3F)cc2s1`, the % Hoechst-high responders was 3.31%, the % tubulin-high responders is 2.54% (inactive) and the toxicity amounted to 0.69%.
With `COc1ccccc1C(=O)n1nc(-c2ccccc2)nc1N`, the % Hoechst-high responders came to 2.45%, the % tubulin-high responders is 1.99% (inactive) and the toxicity was 31.9%.
`Cc1cccc(C)c1NC(=O)C(c1ccccc1)N1CC(=O)Nc2ccccc21` (stereo unspecified): the % Hoechst-high responders was 2.09%, the % tubulin-high responders was 3.96% (inactive) and the toxicity was 8.51%.
Regarding `NS(=O)(=O)c1ccc(NC(=O)COC(=O)c2ccc(Cl)nc2)cc1`, the % Hoechst-high responders amounted to 1.74%, the % tubulin-high responders is 3.68% (inactive) and the toxicity came to 9.84%.
Taken in the same sequence, the figures for `CC(C)CNC(=O)CC(NCC(C)C)C(=O)O` (stereo unspecified) were 2.02%, 2.59% (inactive) and 6.47%.
Regarding `Cc1ccc(Nc2ccccc2N)cc1`, the % Hoechst-high responders is 19%, the % tubulin-high responders is 25.1% (active) and the toxicity was 21.1%.
Consider `Cc1[nH]n(-c2ccc(Cl)cc2)c(=O)c1/C=N/n1c(C)nc2ccccc2c1=O`, for which the % Hoechst-high responders worked out at 2.61%, the % tubulin-high responders is 5.31% (inactive) and the toxicity is 6.25%.
As to `CCc1nc2ccccc2c(C(=O)NCc2ccc(OC)cc2)c1C`, the % Hoechst-high responders came out at 2.73%, the % tubulin-high responders is 2.02% (inactive) and the toxicity was found to be 5.3%.
The like results for `CN(C)CCCn1c(SCCN2C(=O)c3ccccc3C2=O)nc2ccccc2c1=O` were, in that order, 1.95%, 2.16% (inactive) and 6.21%.
Taken in the same sequence, the figures for `COC(=O)c1ccc(CN2CCN(CCCc3ccccc3)C(CCO)C2)cc1` (stereo unspecified) were 1.96%, 3.41% (inactive) and 10.2%.
As to `CN(Cc1ccccc1)C(=O)COC(=O)c1ccccc1Nc1ccccc1`, the % Hoechst-high responders amounted to 1.59%, the % tubulin-high responders was 6.59% (inactive) and the toxicity was 4.42%.
`CCOc1cc(/C=C(\C#N)c2nc(-c3cccs3)c(NC(C)=O)s2)ccc1O`: the % Hoechst-high responders was found to be 49.3%, the % tubulin-high responders was 16.7% (active) and the toxicity was determined as 32.4%.
Consider `CS(=O)(=O)Nc1ccc(C2=NN(S(C)(=O)=O)C(c3cccs3)C2)cc1` (stereo unspecified), for which the % Hoechst-high responders came to 1.8%, the % tubulin-high responders was 1.74% (inactive) and the toxicity was 6.29%.
Take `O=[N+]([O-])c1cccc(Nc2c3ccccc3nc3ccccc23)c1`: the % Hoechst-high responders stood at 32.2%, the % tubulin-high responders was 22% (active) and the toxicity amounted to 46.2%.
Taken in the same sequence, the figures for `CC1Cc2ccccc2N1S(=O)(=O)c1c(N)n(C)c(=O)n(C)c1=O` (stereo unspecified) were 3.17%, 3.06% (inactive) and 7.69%.
Take `COC(=O)Cc1ccc(NC(=S)NCc2ccccc2)cc1`: the % Hoechst-high responders came to 2.07%, the % tubulin-high responders was 4.23% (inactive) and the toxicity came to 9.97%.
As to `Cc1ccc2nc(-c3ccncc3)cc(C(=O)Nc3ccc(OC(F)F)cc3)c2c1`, the % Hoechst-high responders amounted to 37%, the % tubulin-high responders is 13.9% (active) and the toxicity was determined as 27.1%.
For the compound `O=C(Nc1ccon1)c1sc2ccccc2c1Cl`, the % Hoechst-high responders is 2.6%, the % tubulin-high responders was 2.29% (inactive) and the toxicity was found to be 5.2%.
As to `Fc1ccc2c(c1)C(c1cccnc1)=NNC(c1cccs1)=N2`, the % Hoechst-high responders is 34.4%, the % tubulin-high responders was 13.2% (active) and the toxicity stood at 33.1%.
For the compound `CNC(=S)N/N=C/c1cn(Cc2ccc(C)cc2)c2ccccc12`, the % Hoechst-high responders came out at 11.2%, the % tubulin-high responders was 25.5% (active) and the toxicity amounted to 51.6%.
For the compound `CC(C)Cc1nc(Nc2ccc(S(=O)(=O)N3CCCC3)cc2)c2nnn(Cc3ccccc3)c2n1`, the % Hoechst-high responders was determined as 2.68%, the % tubulin-high responders is 3.7% (inactive) and the toxicity was 11.3%.
Take `O=C(/C=C/c1ccc(Cl)c([N+](=O)[O-])c1)c1cccnc1`: the % Hoechst-high responders is 0.942%, the % tubulin-high responders is 1.22% (inactive) and the toxicity amounted to 2.98%.
Taken in the same sequence, the figures for `O=C(c1snnc1-c1ccccc1)N1CCOCC1` were 2.21%, 5.38% (inactive) and 8.24%.
Regarding `COc1ccc(NC(=O)CSc2nnc(-c3ccccc3F)n2C2CC2)cc1S(N)(=O)=O`, the % Hoechst-high responders turned out to be 2.54%, the % tubulin-high responders is 1.8% (inactive) and the toxicity was 10.7%.
The like results for `Cc1ccc2nc(-c3ccncc3)cc(C(=O)Nc3ccc4c(c3)OCCO4)c2c1` were, in that order, 4.59%, 3.49% (inactive) and 10%.
Consider `O=[N+]([O-])c1ccc(Sc2n[nH]c(-c3ccco3)n2)nc1`, for which the % Hoechst-high responders was determined as 1.75%, the % tubulin-high responders is 2.25% (inactive) and the toxicity came to 7.26%.
With `NC(=O)c1ccccc1N(Cc1ccccc1)S(=O)(=O)c1ccccc1`, the % Hoechst-high responders turned out to be 0.852%, the % tubulin-high responders is 1.16% (inactive) and the toxicity was found to be 4.6%.
In the case of `O=C(NC(=S)Nc1ccc(S(=O)(=O)N2CCOCC2)cc1)c1ccccc1[N+](=O)[O-]`, the % Hoechst-high responders amounted to 1.54%, the % tubulin-high responders is 3.32% (inactive) and the toxicity is 3.74%.
